Experimental data reported in PubChem BioAssay AID2315 (National Center for Advancing Translational Sciences (NCATS), 2010).
Among all 290,000 compounds or so, about 27,000 (9.3%) were called active. Cut-off read from the data, not from the text of the source: active = inhibition mostly above about 28% (no sharp cut-off); inactive = mostly below about 43%. The list comes from a sample in which actives are over-represented; it also holds similar structures and randomly drawn compounds.

Assay: A qHTS for Small Molecule Inhibitors of Shiga Toxin; note: 0% is about no effect
Conditions: Vero cells, Shiga toxin protein synthesis inhibition reporter; at 38.7 µM, stronger effect = higher value

Row | SMILES | inhibition
1 | CCN(CC)CCN(C(=O)c1ccc(N2C(=O)CCC2=O)cc1)c1nc2cc3c(cc2s1)OCO3 | 29.6% (inactive)
2 | CCOc1ccc(C(=O)Nc2cccc(-c3ccc4nncn4n3)c2)cc1 | 35.1% (inactive)
3 | O=C1COc2ccc(S(=O)(=O)NCCc3ccc(Cl)cc3)cc2N1 | 2.79% (inactive)
4 | COc1cccc(C(=O)N2CCC(n3nccc3NC(=O)C3CCOC3)CC2)c1 (stereo unspecified) | -9.25% (inactive)
5 | CN(C)CCNc1ccc(-c2n[nH]c(=O)c3ccccc23)cc1[N+](=O)[O-] | -10.6% (inactive)
6 | CCOC(=O)c1ccc(NC(=O)Cn2nnc(-c3ccc(C)cc3)n2)cc1 | -5.77% (inactive)
7 | CCN(CC)CCNC(=O)Cn1cnc2sc(C)c(S(=O)(=O)N3CCOCC3)c2c1=O | -2.57% (inactive)
8 | O=C1c2ccccc2C(=O)N1c1cccc2ccccc12 | 25.6% (inactive)
9 | Cc1cccc(S(=O)(=O)N2CN(CC3CCCO3)c3nc4ccccc4nc32)c1 (stereo unspecified) | -6.17% (inactive)
10 | Cc1ccc(-n2cc(CN(C)Cc3nccn3C)c(-c3cccc(C)c3)n2)cc1 | -6.37% (inactive)
11 | COC(=O)c1ccc(N2CCOCC2)c(NC(=O)c2ccc3c(c2)OCCO3)c1 | 17.9% (inactive)
12 | Fc1ccc(COc2ccc(-c3nnco3)cc2)cc1 | 63.9% (active)
13 | CC(C)[C@H](NC(=O)N1CC(=O)Nc2ccccc21)C(=O)N[C@@H](Cc1c[nH]c2ccccc12)C(=O)O | -8.09% (inactive)
14 | OCCn1c(-c2ccccc2)csc1=Nc1ccccc1 | 29.8% (active)
15 | CN(C(=O)c1ccccn1)c1nnc(-c2ccccn2)s1 | 115% (active)
16 | Cc1cc(=O)oc2c(C)c(OCC(=O)NCCN3CCOCC3)ccc12 | -1.86% (inactive)
17 | COc1ccc(-c2cc(C(=O)N(C)Cc3ccccc3)c3ccccc3n2)cc1 | -2.41% (inactive)
18 | O=C(Nc1cccc(NC(=O)c2ccco2)c1)c1cnccn1 | 7.98% (inactive)
19 | CCc1ccc(Oc2coc3cc(O)ccc3c2=O)cc1 | 57.1% (active)
20 | COC(=O)c1ccccc1NC(=O)c1ccc(C#N)cc1 | 8.5% (inactive)
21 | COc1cc(NC(=O)CN2C(=O)NC(C)(c3ccc(OC(F)F)cc3)C2=O)cc(OC)c1OC (stereo unspecified) | -3.05% (inactive)
22 | O=C(NC(=S)Nc1ccc(Cl)c(C(=O)O)c1)c1cncc(Br)c1 | 14.6% (inactive)
23 | Nc1nnc2c(C(F)(F)F)nc3ccccc3n12 | -8.69% (inactive)
24 | CC1CCN(C2=NC(=O)/C(=C/c3ccc(O)cc3)S2)CC1 | 38.6% (inactive)

Row | SMILES | inhibition
25 | COC(=O)c1sc(NC(=O)c2csc3c2CCCC3)nc1C | 76.1% (active)
26 | CC1CN(CC(=O)NC(C)c2ccccc2)CC(C)O1 (stereo unspecified) | -5.21% (inactive)
27 | COc1ccc(C2CC(=O)NC(=O)C2)cc1 | 1.04% (inactive)
28 | Cc1ccc2c(c1)N(C(=O)CCC(=O)NCc1cccnc1)CCO2 | 3.18% (inactive)
29 | CCCSc1nc2sc3c(c2c(=O)n1-c1ccc(OC)cc1)CCN(C)C3 | -19% (inactive)
30 | CCOC(=O)Cn1c(O)c(N=NC(=O)CNC(=O)Cc2ccccc2)c2ccccc21 | 13.1% (inactive)
31 | COc1ccc(C(=O)Nc2ccc(C(=O)NCC3CCCO3)cc2)c(OC)c1OC (stereo unspecified) | -2.17% (inactive)
32 | Cc1cc(=O)oc2cc(OC(C)C(=O)NCCc3ccc(S(N)(=O)=O)cc3)ccc12 (stereo unspecified) | -15.1% (inactive)
33 | CC(C)Oc1ccc(CN2CCC(n3nccc3NC(=O)c3cccnc3)CC2)cc1 | -10.5% (inactive)
34 | CCOC(=O)CSc1nc2ccc(C)cc2[nH]1 | 46.5% (inactive)
35 | Cc1ccc(CN2CCNC(=O)C2CC(=O)NCc2csc(C(C)C)n2)cc1 (stereo unspecified) | -6.42% (inactive)
36 | O=C(Nc1ccccc1)c1ccc(NC(=O)c2cccs2)cc1 | -21.1% (inactive)
37 | CN(C)C(=O)Oc1ccc2c(c1)O/C(=C\c1ccccc1)C2=O | 62% (active)
38 | O=C(Nn1cnc2ccccc2c1=O)c1ccc([N+](=O)[O-])cc1Cl | -11.9% (inactive)
39 | O=C(O)CC/C(=N\NC(=O)c1ccc(F)cc1)c1ccc(Br)cc1 | 57.9% (active)
40 | Cc1ccc(OCC(=O)Nc2ccc(-c3nc4ncccc4o3)cc2)cc1 | 2.45% (inactive)
41 | O=C(CCCCCNC(=O)c1ccccc1)N/N=C/c1ccccc1 | 11% (inactive)
42 | NS(=O)(=O)c1ccc(Nc2nc(-c3ccccc3)cs2)cc1 | 17.7% (inactive)
43 | CC(=O)N1CC(=O)N(CC(=O)Nc2ccc(Br)cc2)C1=S | -1.67% (inactive)
44 | O=C1Nc2cc(C(=O)N3CCC(N4CCCCC4)CC3)ccc2S/C1=C\c1ccccc1 | -12.8% (inactive)
45 | CC(C)c1ccc(-c2noc(C3CCCN(S(C)(=O)=O)C3)n2)cc1 (stereo unspecified) | 64.2% (active)
46 | CN(C)CCN=c1cc(-c2ccccc2)oc2ccc(Cl)cc12 | 129% (active)
47 | Nc1ccc(-c2nnc(-c3ccccc3)o2)cc1 | 71.6% (active)
48 | CCC(=O)Nc1nnc(S(=O)(=O)N(CC(C)C)c2ccccc2)s1 | 1.25% (inactive)

Row | SMILES | inhibition
49 | O=C(c1cc(S(=O)(=O)N2CCOCC2)ccc1Cl)N1CCOCC1 | -6.61% (inactive)
50 | CSc1ccc(S(=O)(=O)N2CCC(C(=O)NCCc3ccccc3)CC2)cc1 | 56.2% (inactive)
51 | O=C(CSc1nc2ccc([N+](=O)[O-])cc2[nH]1)c1ccc(Cl)cc1 | -3.36% (inactive)
52 | CCc1cc(=O)oc2c(C)c(OCC(=O)N3CC[C@@]4(O)CCCC[C@H]4C3)ccc12 | -4.55% (inactive)
53 | Cc1cccc(C)c1-n1c(C)cc(/C=C2\C(=O)NN(c3ccccc3)C2=O)c1C | -7.74% (inactive)
54 | Cc1cc(C(=O)NC2CCN(Cc3ccccc3)CC2)n[nH]1 | -10.2% (inactive)
55 | COc1ccccc1-c1nnc(SCC(=O)N2CC(C)CC(C)C2)o1 (stereo unspecified) | -7.49% (inactive)
56 | O=C(c1cccc(Br)c1)N1CCN(C2=NS(=O)(=O)c3ccccc32)CC1 | -5.51% (inactive)
57 | Cc1c(C)c(C)c(S(=O)(=O)N2CCC3(CC2)OCCO3)c(C)c1C | -4.05% (inactive)
58 | Cc1ccc2cc3cc(C(=O)N4CCCCCC4)oc3nc2c1 | 88.9% (active)
59 | COc1cccc(NC(=O)CCc2nnc3ccc(N4CCC(C)CC4)nn23)c1 | 2.02% (inactive)
60 | COC(=O)[C@H](Cc1ccccc1)NC(=O)[C@@H]1C[C@H]1[C@@H](NC(=O)OCc1ccccc1)c1ccccc1 | -13% (inactive)
61 | Nc1nonc1-n1nnc(C(=O)N/N=C/c2c[nH]c3ccccc23)c1-c1ccccc1 | -17% (inactive)
62 | Cc1cccc(NC(=O)/C(=C\c2ccco2)NC(=O)c2ccccc2)c1 | -2.02% (inactive)
63 | O=C(O)c1ccccc1-c1ccccc1C(=O)Nc1cccc2ccccc12 | -18.7% (inactive)
64 | CCOc1ncccc1C(=O)OCc1cn2cc(Cl)ccc2n1 | 18.7% (inactive)
65 | c1cnc(Nc2nc(-c3ccc4ccccc4c3)cs2)nc1 | 154% (active)
66 | O=C1CCC(C(=O)N2CCN(c3ccccc3Cl)CC2)CN1CC1CCCCC1 (stereo unspecified) | -2.81% (inactive)
67 | Oc1ccc(-c2c(-c3ccccc3)nn3c(C(F)(F)F)cc(C(F)(F)F)nc23)cc1 | -10.8% (inactive)
68 | Cc1ccc(S(=O)(=O)NCC(=O)N(CC(=O)NCC2CCCO2)c2cccc(F)c2)cc1 (stereo unspecified) | -9.17% (inactive)
69 | Cc1nc(Cl)cc(N/N=C/c2ccccc2)n1 | 47.5% (inactive)
70 | CC1CN(C(=S)SCC(=O)c2ccccc2)CC(C)O1 (stereo unspecified) | 94.2% (active)
71 | CN(CCN1CCOCC1)Cc1nc(-c2ccc3c(c2)OCO3)no1 | 13.4% (inactive)
72 | Cc1c(CC(=O)N2CCN(C(=O)C3COc4ccccc4O3)CC2)c(=O)oc2c(O)c(O)ccc12 (stereo unspecified) | 6.52% (inactive)

Row | SMILES | inhibition
73 | O=C(Nc1ccc(Cl)cc1)Nc1ccc(Oc2cccnc2)nc1 | 51.4% (active)
74 | CCSc1nsc(NC(=O)Nc2ccccc2OC)n1 | 27.4% (active)
75 | Cc1ccc(S(=O)(=O)NC(=O)c2cccc(C)c2)cc1 | 18.1% (inactive)
76 | Cc1cccc(C(=O)OC(C)CN2CCCC2)c1 (stereo unspecified) | 5.97% (inactive)
77 | CC(C)CNC(=O)c1cc(-c2ccc(Br)cc2)on1 | 52.5% (active)
78 | COc1ccccc1C(=O)OCC(=O)NCCNC(=O)COC(=O)c1ccccc1OC | -3.42% (inactive)
79 | Cc1ccc(OCC(=O)c2cc(C)n(Cc3ccco3)c2C)c([N+](=O)[O-])n1 | 50.3% (active)
80 | COc1ccccc1N1CCN(C(=O)c2cc3c(-c4ccc(Cl)cc4)nn(C)c3s2)CC1 | 19.3% (inactive)
81 | CC(=O)N1CCSc2ccc(S(=O)(=O)N3CCC(C)CC3)cc21 | -12.1% (inactive)
82 | O=C(Cc1c(F)cccc1Cl)Nc1ccc(-n2cnnn2)cc1 | 12.8% (inactive)
83 | Cc1cccn2c(=O)c(C=O)c(Nc3ccc(S(N)(=O)=O)cc3)nc12 | 3.64% (inactive)
84 | CC1CCC2CCCCC2N1C(=O)c1cc([N+](=O)[O-])cc([N+](=O)[O-])c1 (stereo unspecified) | -16.8% (inactive)
85 | O=C(Nc1ccc2c(c1)CCC2)c1ccc(Br)s1 | 112% (active)
86 | CC1=CCC2C(=O)N(c3cccc(C(=O)NC(C)c4ccccc4)c3)C(=O)C2C1 (stereo unspecified) | -6.84% (inactive)
87 | COc1ccccc1C(=O)N/C(=C/c1ccco1)C(=O)Nc1ccc(C(=O)O)cc1 | -2.72% (inactive)
88 | O=C(CSC(=S)N1CCOCC1)c1ccccc1 | 67.5% (active)
89 | CSc1ncccc1C(=O)NC1CCCCCC1 | 27.5% (inactive)
90 | Cc1cc(=O)n2nc(N3CCC(C(=O)Nc4c(F)c(F)c(F)c(F)c4F)CC3)sc2n1 | -3.72% (inactive)
91 | COC(=O)Cc1cnc(NC(=O)CSc2nc(C(C)C)cc(=O)[nH]2)s1 | -7.11% (inactive)
92 | COc1cccc(/C=N\NC(=O)C2=NNC(=O)C2C)c1O (stereo unspecified) | 66.4% (active)
93 | CCn1cc(CN2CCN(CC(C)(C)C)C(CCO)C2)c2ccccc21 (stereo unspecified) | 8.71% (inactive)
94 | CCCn1nnnc1NCc1ccc(OC)cc1 | -12.1% (inactive)
95 | Cc1cc(C)cc(N(CC(=O)N2CC=C(c3ccccc3)CC2)S(=O)(=O)c2c(C)noc2C)c1 | -8.45% (inactive)
96 | COc1ccc(-c2cc(C(=O)NC(Cc3c[nH]c4ccccc34)C(=O)O)c(C)o2)cc1OC (stereo unspecified) | 29.3% (active)
